# Results: PubChem BioAssay AID504500 (NMMLSC, 2011)
# Potency and affinity values are given separately. Values without a mark were called inactive.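 How the source made its calls: active means compounds whose curve fit is tight, with span above 25% and half-effect concentration below 10 µM; inactive means the rest.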
# Target: Beta-adrenergic receptor kinase 1 (Homo sapiens) (UniProt P25098)
# Test: aptamer displacement from bead-bound GRK2 – biochemical, cherry pick 1, bead flow cytometry, dose response (AID 504500)
# Details: bead-bound biotinylated GRK2, FAM-aptamer displacement; series mostly up to 33 µM; inhibition of aptamer binding: at the top concentration
# Sequence of Beta-adrenergic receptor kinase 1 (Homo sapiens) (P25098 whole entry, looked up): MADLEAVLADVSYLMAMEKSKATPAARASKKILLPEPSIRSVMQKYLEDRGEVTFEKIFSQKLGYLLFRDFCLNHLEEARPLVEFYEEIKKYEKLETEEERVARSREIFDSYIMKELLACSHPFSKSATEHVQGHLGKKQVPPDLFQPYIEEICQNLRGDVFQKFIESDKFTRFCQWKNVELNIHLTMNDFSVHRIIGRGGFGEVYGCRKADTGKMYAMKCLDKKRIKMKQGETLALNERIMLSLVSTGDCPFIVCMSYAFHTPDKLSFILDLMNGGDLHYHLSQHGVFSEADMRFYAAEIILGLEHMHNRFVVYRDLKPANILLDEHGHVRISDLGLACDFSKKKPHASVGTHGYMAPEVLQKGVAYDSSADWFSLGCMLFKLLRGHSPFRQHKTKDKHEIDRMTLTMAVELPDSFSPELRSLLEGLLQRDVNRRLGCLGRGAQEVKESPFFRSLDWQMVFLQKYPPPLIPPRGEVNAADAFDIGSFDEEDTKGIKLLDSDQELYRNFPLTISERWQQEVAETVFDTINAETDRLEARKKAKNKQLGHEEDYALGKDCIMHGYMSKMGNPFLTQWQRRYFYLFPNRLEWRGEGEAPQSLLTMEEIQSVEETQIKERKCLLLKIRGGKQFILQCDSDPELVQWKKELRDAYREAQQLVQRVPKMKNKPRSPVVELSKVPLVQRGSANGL
row,SMILES,inhibition of aptamer binding [%]
1,Cc1nc2c(=O)n(C)c(=O)nc-2n(C)n1,2.89
2,O=C1NC(=O)N(c2ccc3c(c2)OCO3)C(=O)/C1=C\c1ccc(-c2ccccc2C(=O)O)o1,-4.21
3,Cn1ncnc2c(=O)n(C)c(=O)nc1-2,6.02
4,CC[n+]1c(/C=C/N(C)c2ccccc2)sc2ccc(Cl)cc21,69.3
